Compound activity deposited in PubChem BioAssay by National Center for Advancing Translational Sciences (NCATS).
SMN2 splice up = qHTS Assay for Enhancers of SMN2 Splice Variant Expression | HEK293 SMN2-luciferase splicing reporter, luminescence, 30-36 h | Potency, µM (doses to about 46.1 µM), inactives show top-dose activity change, positive = activation, most hits filed as activators | hit rate 2.8% among 210,000; note: % of control where 0% means no effect; nearly all actives have a fitted effect of over 55% in size
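qHTS luciferase splicing reporter: luminescence rises when SMN2 exon 7 is included in transfected HEK293 cells. Compound exposure lasted 30-36 h at 37C, with 4.5 mM final sodium butyrate as control, followed by a ONE-Glo read.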
NPC1 prom act = qHTS Assay for NPC1 Promoter Activators. Huh7 NPC1 promoter luciferase reporter, 24 h. Potency, µM (series often up to 9.22 µM), without a hit: at the highest dose activation, hits mostly activators. hit rate 2.4% among 320,000; note: % of control where 0% means no effect; nearly all actives have a fitted effect of over 60% in size
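Compounds in DMSO were transferred onto Huh7 NPC1-luciferase reporter cells pre-incubated 2 h; after 24 h at 37 °C, Amplite reagent was dispensed and luminescence recorded 10 min later.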
ELG1 genotoxic = qHTS screen for small molecules that induce genotoxicity in human embryonic kidney (HEK293T) cells expressing luciferase-tagged ELG1. AID 504466, 2011. Potency, µM (top dose mostly 46 µM), inactives show at the highest dose activity change, positive = activation, hits mostly activators. HEK293T ELG1-luciferase reporter, luminescence, 16 h. hit rate 1.3% among 330,000; note: % of control where 0% means no effect; nearly all actives have a fitted effect of over 60% in size
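Quantitative HTS format in 1536-well plates. HEK293T ELG1-luciferase reporter cells receive test compound and are incubated 16 hr at 37 °C, 5% CO2; ONE-Glo added, 30 min room temperature, then luminescence read.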
Rab9 prom act = qHTS Assay for Rab9 Promoter Activators | Huh7 Rab9 promoter-luciferase reporter, luminescence, 24 h | Potency, µM (series often up to 9.22 µM), for inactives: at the highest dose activation, negative = inhibition, usual class: activators | hit rate 2.8% among 320,000 | AID 485297, 2010; note: % of control where 0% means no effect; nearly all actives have a fitted effect of over 60% in size
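Using Huh7 cells stably transfected with Rab9 promoter–luciferase, compounds were incubated 24 h at 37 °C, 5% CO2; luciferase luminescence was read 10 min after reagent addition.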
KinaseGlo FLuc = Counterscreen for Luciferase (Kinase-Glo TM) Inhibition. Kinase-Glo luciferase, ATP luminescence, 8 min. Potency, µM (highest dose often 38.3 µM), inactives show top-dose activity change, negative = inhibition, hits mostly inhibitors. hit rate 0.28% among 200,000. AID 1379, 2008; note: % is set by controls: 0 for no effect and ±100 for the full control effect; nearly all actives have a fitted effect of over 60% in size
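Compound is pinned into ATP-containing buffer (10 uM ATP, imidazole pH 7.2, 7 mM MgCl2). Kinase-Glo luciferase reagent is then added. Light output is recorded following an 8-min room-temperature incubation.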
FLuc modulator = qHTS profiling assay for firefly luciferase inhibitor/activator using purifed enzyme and Km concentrations of substrates (counterscreen for miR-21 project) | Luciferin 4-monooxygenase (Photinus pyralis), P08659 | purified FLuc, Km substrates, luminescence inhibition | hit rate 6.9% among 360,000 | Potency, µM (highest dose often 57.5 µM), for inactives: at the highest dose activity change, negative = inhibition, actives largely listed as inhibitors;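 note: plate controls were vehicle for no effect and reference inhibitor for full effect; nearly all actives have a fitted effect of over 55% in size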
Target sequence (P08659 whole entry, looked up): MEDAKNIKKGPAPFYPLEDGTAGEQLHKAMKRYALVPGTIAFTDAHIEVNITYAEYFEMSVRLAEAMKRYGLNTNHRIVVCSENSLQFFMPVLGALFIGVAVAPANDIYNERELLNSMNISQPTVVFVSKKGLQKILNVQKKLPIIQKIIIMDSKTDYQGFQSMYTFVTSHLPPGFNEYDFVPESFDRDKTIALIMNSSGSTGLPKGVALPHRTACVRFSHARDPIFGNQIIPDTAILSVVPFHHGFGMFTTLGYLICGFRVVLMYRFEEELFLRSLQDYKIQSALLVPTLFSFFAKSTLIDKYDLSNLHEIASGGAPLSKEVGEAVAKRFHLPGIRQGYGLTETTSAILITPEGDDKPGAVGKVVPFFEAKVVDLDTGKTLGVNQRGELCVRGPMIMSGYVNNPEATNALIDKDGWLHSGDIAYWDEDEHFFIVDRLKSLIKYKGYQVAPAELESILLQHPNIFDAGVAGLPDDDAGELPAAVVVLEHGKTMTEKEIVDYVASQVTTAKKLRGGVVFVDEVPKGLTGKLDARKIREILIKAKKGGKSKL
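Biochemical qHTS of compounds, final roughly 60 µM downward over six points, against 10 nM purified firefly luciferase using Km concentrations of substrates (10 uM D-luciferin, 10 uM ATP) in Tris acetate pH 7.5 buffer; luminescence output.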
* marks the source's active call; other numbers are inactive results; ? = inconclusive; . = no result shown; [ ] = remark or other dose. The list is not random: actives were taken first. Their share in the collection is about 7.4%. Calls come from the whole dose curve; as a rule, active = well fitted curve in the direction sought with a large enough effect; inconclusive = small, poorly fitted or top-dose-only effect, or another doubt; inactive = no such curve, though single readings can be large; an effect the other way counts as inactive or inconclusive. Potency is the fitted concentration of half-maximal effect.

SMILES	SMN2 splice up	NPC1 prom act	ELG1 genotoxic	Rab9 prom act	KinaseGlo FLuc	FLuc modulator
Cn1c(=O)n(C)c2cc(NS(=O)(=O)c3ccc(F)cc3)c(NCc3ccccc3)cc21	0.89µM*	.	.	.	.	17µM*
COc1ccc2nc(NC(=O)CN3C(=O)NC4(CCCC4)C3=O)sc2c1	.	2%	0%	-1%	.	12µM*
O=C(CSc1nc(=O)n(Cc2ccncc2)c2c1CCC2)Nc1cccc(F)c1	.	.	.	.	.	-5%
CCOc1ccc(-c2nc(CSc3nnc(N)s3)cs2)cc1	?	?	5µM*	?	14%	1.9µM*
COc1ccc(CNc2cc(-c3ccc(OC)cc3)nc3nncn23)cc1	-17%	.	.	.	.	-18%
CC(=O)c1c(C)oc2c1cc(NS(=O)(=O)c1ccc(Cl)c(C)c1)c1ccccc12	-15%	.	.	.	.	?
CCOc1ccc(NC(=O)c2nn(C)cc2Br)cc1	.	?	?	3.2µM*	.	7.6µM*
CC1CCN(S(=O)(=O)c2ccc3c(c2)c(=O)c(C(=O)NCCc2ccccc2)cn3C)CC1	2%	.	.	.	.	2%
CCCNC(=O)c1oc2ccc3c(c2c1C)C(=O)CC(C)(C)O3	13µM*	1.8µM*	?	1.8µM*	-7%	2.4µM*
Cc1ccc(N2C(=O)CS(=O)(=O)C23C(=O)N(Cc2ccccc2C)c2ccccc23)cc1Cl (stereo not given)	.	.	.	.	.	-3%
COc1cc(CSc2ncc(CO)n2Cc2ccc(C)cc2)cc(OC)c1	.	.	.	.	.	-11%
O=C(c1ccco1)N1CCC2(CCCN(c3ncccn3)C2)CC1	-13%	.	.	.	-3%	.
O=C(N/N=C/C(Br)=C\c1ccccc1)c1ccc2nc[nH]c2c1	?	2%	11%	1%	0%	12µM*
COc1ccc2nc(NC(=O)CSc3nnc(-c4ccoc4C)n3C)sc2c1	?	2.8µM*	19%	3.5µM*	-7%	2.7µM*
CC1=C(/C=C\C(=O)O)C(C)(C)CCC1	-3%[9.22 µM]	.	.	.	-4%[7.66 µM]	.
O=C(Nc1ccc(F)cc1)c1nsc(Cl)c1Cl	11µM*	3.5µM*	?	3.2µM*	-17%	4.8µM*
CC/C(=N\Nc1ccccc1[N+](=O)[O-])c1ccc(O)cc1	.	6%	10%	0%	-6%	27µM*
Cc1cccc(-n2cc(CN3CCCN(C=O)CC3)c(-c3cccc(F)c3)n2)c1	.	-5%	1%	0%	-2%	13µM*
Cc1cc(=O)oc2cc(OCC(=O)Nc3c(C(C)C)cccc3C(C)C)ccc12	5%	.	.	.	.	-11%
CN(C)CCCO[C@H]1C([C@H](O)CO)O[C@@H]2OC(C)(C)O[C@@H]21 (stereo not given in full)	-3%	.	.	.	-6%	.
CN(C(=O)c1ccc2nc(N)sc2c1)c1ccccc1	.	0%	-1%	1%	.	-2%
N#C/C(=C\c1ccc(-c2ccc(C(=O)O)cc2)o1)C(=O)Nc1ccc(F)cc1	.	?	2%	?	.	2.4µM*
COc1ccc(-c2noc(-c3cc(Cl)ccc3Cl)n2)cc1OC	-7%	16%	3%	11%	4%	5%
COc1ccc(CNC(=O)c2cc3c(=O)n4cccc(C)c4nc3s2)cc1	-9%	.	.	.	.	0%
CCOC(=O)/C=C(\C)N1N=C(c2ccccc2)CC1c1ccccc1 (stereo not given)	?	8%	-9%	?	-11%	17µM*
SMILES	SMN2 splice up	NPC1 prom act	ELG1 genotoxic	Rab9 prom act	KinaseGlo FLuc	FLuc modulator
CCCC1(C)C(C#N)(C#N)C1(C#N)C#N	.	-35%[46.1 µM]	.	-44%[46.1 µM]	.	.
Cc1c(C(=O)Oc2ccc(-c3cnc4ccccc4n3)cc2)cccc1[N+](=O)[O-]	24%	?	?	?	0%	?
Cc1cccc(/C(N)=N/OC(=O)N2CCOCC2)c1	-85%	29%	8%	26%	?	17µM*
O=C(c1ccc(F)cc1)c1cc2ccccc2o1	.	?	?	22%	.	11µM*
COCCCNC(=O)NC(CCC(C)C)c1c(-n2cccc2)sc2c1CCN(C)C2 (stereo not given)	.	.	.	.	.	1%
COc1ccc2c(Cl)c(C(=O)N/N=C3\CCCC(=O)C3)sc2c1	?	15%	2%	?	-2%	17µM*
COc1ccc(/C=C(/CC(=O)NCc2ccc(Cl)cc2)c2nc3ccccc3s2)cc1	-13%	4%	16%	-4%	3%	-18%
CCOC(=O)CSc1nc2ccc(NC(=O)c3ccccc3F)cc2s1	.	.	.	.	.	15µM*
CCCC(=O)NCC(c1ccc2c(c1)OCO2)N1CCN(c2ccccc2)CC1 (stereo not given)	.	.	.	.	.	-2%
Cc1c(CCC(=O)N[C@@H](C)C(=O)O)c(=O)oc2cc3oc4c(c3cc12)CCCC4	.	-3%	5%	-6%	.	11µM*
Nc1[nH]c(N=NC(=O)c2ccccc2O)c2ccccc12	11µM*	2.8µM*	15µM*	2µM*	-10%	8.5µM*
CCCCOc1ccc(C(=O)N2CCCC2)cc1	11µM*	21%	18µM*	25%	-16%	?
CCC(Cn1nnc2ccccc2c1=O)NC(=O)Nc1ccc(C)c(C)c1 (stereo not given)	-2%	.	.	.	.	-7%
CCOc1ccccc1NC(=O)Cn1c(=O)n(Cc2cccs2)c(=O)c2cccnc21	0%	.	.	.	.	-11%
CCc1cc2c(=O)c(-c3ccc4c(c3)OCCO4)coc2cc1OC(=O)c1ccco1	?	1.8µM*	1.5µM*	2µM*	1%	1.1µM*
Fc1cccc2sc(Nc3nc4cc5c(cc4s3)OCCO5)nc12	?	4µM*	1.2µM*	0.71µM*	-3%	1.2µM*
CCn1c(=O)n(-c2ccc(F)cc2)c(=O)c2sc3ccccc3c21	-15%	.	.	.	.	-1%
Nc1nc(-c2ccc(-c3ccccc3)cc2)cs1	0.5µM*	0.79µM*	?	0.4µM*	-17%	2.4µM*
CCc1nn(CC(=O)N2CCN(c3cccc(C)c3)C(C)C2)c(=O)c2cc3sccc3n12 (stereo not given)	.	.	.	.	.	-20%
N#CCCCSc1nnc(CSc2nc3ccccc3s2)n1-c1ccccc1	-24%	1%	-11%	4%	11%	4%
O=C(Oc1ccc(-c2ccccc2)cc1)C1C2CCCCC21 (stereo not given)	5%	-4%	17%	-5%	2%	4.8µM*
Cc1ccc(C(=O)Oc2oc(-c3ccco3)nc2C=Nc2ccc(Cl)cc2)cc1	14µM*	1.8µM*	?	3.2µM*	-3%	4.8µM*
O=C(/C=C/c1cccc([N+](=O)[O-])c1)Nc1ccccn1	27%	?	16%	2.8µM*	-1%	-1%
